Tested on: Vero E6 infected with SARS-CoV-2
Test: inhibition of SARS-CoV-2 cytopathic effect; higher = more antiviral protection, active = above 15
Settings: 48 h

Measured: inhibition of SARS-CoV-2 cytopathic effect

O=C(O)Cc1ccc(OCc2ccccc2)c(Cl)c1 [benzofenac]
inactive: 1 nM -0.05% | 8.33 nM 4.15% | 100 nM 1.74% | 833.33 nM 1.88% | 10000 nM 0.27%

N[C@H]1C[C@@H]1c1ccc(-c2cccc(O)c2)cc1
inactive: 1 nM 1.62% | 8.33 nM -1.45% | 100 nM -0.41% | 833.33 nM -1.63% | 10000 nM -0.24%

COc1ccc(C(=O)CC2(O)C(=O)Nc3c(Cl)ccc(Cl)c32)cc1 (stereo not given)
inactive: 1 nM 2.13% | 8.33 nM 3.01% | 100 nM -1.11% | 833.33 nM 1.43% | 10000 nM -1.83%

CN(C)CCOC(c1ccccc1)c1ccccc1 [diphenhydramine]
inactive: 1 nM 0.83% | 8.33 nM 0.08% | 100 nM -0.85% | 833.33 nM 0.48% | 10000 nM -0.92%

CO[C@H]1/C=C/O[C@@]2(C)Oc3c(C)c(O)c4c(O)c(c(/C=N/N5CCN(C)CC5)c(O)c4c3C2=O)NC(=O)/C(C)=C\C=C\[C@H](C)[C@H](O)[C@@H](C)[C@@H](O)[C@@H](C)[C@H](OC(C)=O)[C@@H]1C [rifampin]
inactive: 1 nM -3.64% | 8.33 nM -3.69% | 100 nM -2.5% | 833.33 nM -3.32% | 10000 nM -1.54%

C=C[C@@H]1C[C@]1(NC(=O)[C@@H]1C[C@@H]2CN1C(=O)[C@H](C(C)(C)C)NC(=O)O[C@@H]1C[C@H]1CCCCCc1nc3ccc(OC)cc3nc1O2)C(=O)NS(=O)(=O)C1CC1 [grazoprevir]
inactive: 1 nM -0.59% | 8.33 nM -3.18% | 100 nM -2.52% | 833.33 nM 1.78% | 10000 nM 1.23%

Oc1ccc(CC2NCCc3cc(O)c(O)cc32)cc1 (stereo not given) [higenamine]
inactive: 1 nM 1.31% | 8.33 nM 2.53% | 100 nM 1.77% | 833.33 nM -0.52% | 10000 nM -2.56%

C[C@H]1N=C(N(C)C)N=C(N)N1 [imeglimin]
inactive: 1 nM 1.51% | 8.33 nM 1.14% | 100 nM 0.07% | 833.33 nM 0.43% | 10000 nM -0.77%

CC#CCC(C)[C@H](O)/C=C/[C@@H]1[C@H]2C/C(=C/CCCC(=O)O)C[C@H]2C[C@H]1O (stereo not given in full) [iloprost]
inactive: 1 nM -0.22% | 8.33 nM -1.1% | 100 nM -0.18% | 833.33 nM -2.21% | 10000 nM -1.94%

Oc1ccc(/C=C/c2cc(O)cc(O)c2)cc1 [resveratrol]
inactive: 1 nM 1.06% | 8.33 nM 0.64% | 100 nM -2.17% | 833.33 nM -0.25% | 10000 nM 3.82%

CCC(C)(C)C(=O)O[C@H]1C[C@@H](C)C=C2C=C[C@H](C)[C@H](CC[C@@H]3C[C@@H](O)CC(=O)O3)[C@H]21 [simvastatin]
inactive: 1 nM -3.26% | 8.33 nM 0.13% | 100 nM -0.41% | 833.33 nM -0.83% | 10000 nM 5.01%

CC(=O)N1CCN(CCOc2ccc(C3CCN(C4=Nn5c(nnc5C(F)(F)F)CC4)CC3)cc2)CC1
inactive: 1 nM 0.09% | 8.33 nM 1.43% | 100 nM 0.26% | 833.33 nM 1.65% | 10000 nM 1.88%

CCOc1ccc(C[C@H]2NC(=O)CCSSC[C@@H](C(=O)N3CCC[C@H]3C(=O)N[C@@H](CCCN)C(=O)NCC(N)=O)NC(=O)[C@H](CC(N)=O)NC(=O)[C@H]([C@@H](C)O)NC(=O)[C@H]([C@@H](C)CC)NC2=O)cc1 [atosiban]
inactive: 1 nM 1.81% | 8.33 nM -1.47% | 100 nM -2.35% | 833.33 nM -0.16% | 10000 nM 0.37%

Nc1ncnc2c1ncn2[C@@H]1O[C@H](COP(=O)(O)OP(=O)(O)OP(=O)(O)O)[C@@H](O)[C@H]1O
inactive: 1 nM -0.89% | 8.33 nM -1.33% | 100 nM -0.6% | 833.33 nM 2.57% | 10000 nM 2.48%

O=C(O)/C=C/CO [trans-4-hydroxycrotonic-acid]
inactive: 1 nM 2.26% | 8.33 nM 3.93% | 100 nM 1.39% | 833.33 nM 5.18% | 10000 nM 4.35%

O=C1C(=O)N(Cc2ccc(Cl)c(Cl)c2)c2ccccc21 [apoptosis-activator-II]
inactive: 1 nM 1.74% | 8.33 nM -0.59% | 100 nM -1.07% | 833.33 nM -3.55% | 10000 nM -3.11%

CC(C)[C@H](NS(=O)(=O)c1ccc(-c2ccc(Br)cc2)cc1)C(=O)O
inactive: 1 nM 0.82% | 8.33 nM 0.67% | 100 nM -0.06% | 833.33 nM 0.69% | 10000 nM 1.89%

O=C(/C=C/c1ccccc1)NCCO [brolitene]
inactive: 1 nM -0.76% | 8.33 nM -1.09% | 100 nM -0.6% | 833.33 nM -2.74% | 10000 nM 1.92%

C[C@H](CCC(=O)O)[C@H]1CC[C@H]2[C@@H]3[C@H](O)C[C@@H]4C[C@H](O)CC[C@]4(C)[C@H]3C[C@H](O)[C@]12C [cholic-acid]
inactive: 1 nM -0.3% | 8.33 nM 0.75% | 100 nM 0.02% | 833.33 nM -0.84% | 10000 nM 0.54%

CC1(C)CCC(C)(C)c2cc(C(=O)Nc3ccc(C(=O)O)cc3)ccc21
inactive: 1 nM 0.12% | 8.33 nM 2.74% | 100 nM 1.53% | 833.33 nM 1.49% | 10000 nM 3.21%

CC[C@@H](CO)NC(=O)[C@@H]1C=C2c3cccc4c3c(cn4C)C[C@H]2N(C)C1 [methysergide]
inactive: 1 nM -0.52% | 8.33 nM 0.46% | 100 nM 0.82% | 833.33 nM 1.51% | 10000 nM 0.92%

NCCc1cc[nH]n1 [betazole]
inactive: 1 nM 0.58% | 8.33 nM 1.07% | 100 nM 2.63% | 833.33 nM 0.04% | 10000 nM 0.97%

C[N@+]1(CC2CC2)CC[C@]23c4c5ccc(O)c4O[C@H]2C(=O)CC[C@@]3(O)[C@H]1C5 [methylnaltrexone]
inactive: 1 nM 1.92% | 8.33 nM -0.19% | 100 nM 1.95% | 833.33 nM 1.11% | 10000 nM 1.64%

C[C@@H](O)[C@H](N)C(=O)N1CCC[C@H]1C(=O)N1CCC[C@H]1C(=O)N[C@H](C(N)=O)[C@@H](C)O [rapastinel]
inactive: 1 nM -2.84% | 8.33 nM -5.74% | 100 nM 0.55% | 833.33 nM -1.01% | 10000 nM -0.06%

CCC(CC)COC(=O)[C@H](C)N[P@](=O)(OC[C@H]1O[C@@](C#N)(c2ccc3c(N)ncnn23)[C@H](O)[C@@H]1O)Oc1ccccc1 [Remdesivir]
inactive: 1 nM -0.54% | 8.33 nM 1.32% | 100 nM 1.51% | 833.33 nM 0.56% | 10000 nM 9.79%

CN(c1ncccc1CNc1nc(Nc2ccc3c(c2)CC(=O)N3)ncc1C(F)(F)F)S(C)(=O)=O
inactive: 1 nM 0.16% | 8.33 nM 0.22% | 100 nM -1.3% | 833.33 nM -2.48% | 10000 nM -3.05%

O=C(O)c1cc(=O)c2ccccc2[nH]1 [kynurenic-acid]
inactive: 1 nM 3.61% | 8.33 nM 1.12% | 100 nM 2.79% | 833.33 nM 2.98% | 10000 nM 1.89%

CC(C)[C@@H](C)/C=C/[C@@H](C)[C@H]1CC[C@H]2/C(=C/C=C3\C[C@@H](O)CC[C@@H]3C)CCC[C@]12C [dihydrotachysterol]
inactive: 1 nM -0.76% | 8.33 nM 0.52% | 100 nM -1.39% | 833.33 nM -0.26% | 10000 nM -0.14%

C=C(C)[C@@H]1CC[C@]2(CO)CC[C@]3(C)[C@H](CC[C@@H]4[C@@]5(C)CC[C@H](O)C(C)(C)[C@@H]5CC[C@]43C)[C@@H]12
inactive: 1 nM -5.94% | 8.33 nM -10.1% | 100 nM -7.13% | 833.33 nM -9.2% | 10000 nM -12.6%

COc1ccc(Cn2ccc3ccc(C(=O)NO)cc32)cc1
inactive: 1 nM 0.35% | 8.33 nM 0.42% | 100 nM 3.29% | 833.33 nM 1.7% | 10000 nM -2.47%

CN1C(C(=O)Nc2ccccn2)=C(O)c2sccc2S1(=O)=O [tenoxicam]
inactive: 1 nM -1.61% | 8.33 nM -5.04% | 100 nM -1.6% | 833.33 nM 0.7% | 10000 nM -2.71%

COc1cc(Br)c(S(=O)(=O)Nc2ccc(C(F)(F)F)c(O[C@@H]3CCN(C)C3)c2)cc1OC
inactive: 1 nM 1.05% | 8.33 nM 2.6% | 100 nM -1.36% | 833.33 nM -0.46% | 10000 nM -2.24%

CS(=O)(=O)Nc1c(O)ccc2c1CCC[C@H]2C1=NCCN1
inactive: 1 nM 1.13% | 8.33 nM -1.43% | 100 nM -1.29% | 833.33 nM 0.49% | 10000 nM -3.82%

NC(=O)CCCCC1CCSS1 (stereo not given) [lipoamide]
inactive: 1 nM 1.2% | 8.33 nM 1.81% | 100 nM -0.52% | 833.33 nM -3.3% | 10000 nM 3.78%

CCCOc1ccc2[nH]cc(C3=CCNCC3)c2n1
inactive: 1 nM 2.78% | 8.33 nM 1.38% | 100 nM -1.41% | 833.33 nM 2.78% | 10000 nM -1.56%

O=C(NCCCN1CCCCCC1)C(c1ccccc1)C1CCCCC1 (stereo not given)
inactive: 1 nM -0.49% | 8.33 nM 0.99% | 100 nM 0.31% | 833.33 nM -2.41% | 10000 nM -8.06%

O[C@@H]1[C@H](O)[C@@H](CCl)O[C@H]1n1cnc2c(NC3CC4CCC3C4)ncnc21 (mixture of isomers) [5'-chloro-5'-deoxy-ENBA-(+/-)]
inactive: 1 nM -4.47% | 8.33 nM -2.02% | 100 nM 0.3% | 833.33 nM 3.77% | 10000 nM -3.73%
